T cruzi growth-1: inhibitors of T. cruzi proliferation | inhibition, % at 8.34 µM | hit rate 5.9% among 77,000 | T. cruzi beta-gal in NIH3T3, GalScreen luminescence, 90 h | AID 624255;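 active means mean inhibition above about 93%, with at least 55% of replicates each passing it, limit read from the data, passing the limit was not always enough; inconclusive means only one of those two conditions holds; inactive means neither condition holds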
C diff HTS: C. difficile growth inhibition | hit rate 0.25% among 86,000 | growth activity, negative = inhibition, % at 16 µg/mL (by protocol) | Clostridium difficile clinical isolate growth, OD600, 24 h; active compounds read low;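 active means mean growth activity at or below -80% and every replicate also at or below -80%; inconclusive means mean at or below -80% but some replicate above -80%; inactive means mean growth activity above -80%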
Pf Dd2 inh: blocks growth of Plasmodium falciparum Dd2 parasites. hit rate 2.3% among 94,000. P. falciparum Dd2 growth, SYBR Green, 72 h; active compounds read low. activity change, % at 10 µM. AID 1159554; in the data active means activity change below about -80%; inconclusive means no clear call, values can overlap the other calls
T cruzi growth-2: Trypanosoma cruzi proliferation inhibition | shares compounds with T cruzi growth-1 | T. cruzi beta-gal in NIH3T3, GalScreen luminescence, 90 h | inhibition, % at 8.35 µM | hit rate 72% among 5,600;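 active means mean replicate inhibition above about 95% and at least 55% of replicates individually reaching it, limit read from the data; inconclusive means only one of the two criteria is met; inactive means neither criterion is met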
T cruzi growth-3: inhibitors of T. cruzi proliferation; hit rate 21% among 5,600; shares compounds with T cruzi growth-1; inhibition, % at 2.09 µM; T. cruzi beta-gal in NIH3T3, GalScreen luminescence, 90 h;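 active means mean inhibition above about 95%, with at least 55% of replicates also reaching it, limit read from the data; inconclusive means meets just one of the two conditions; inactive means meets neither condition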
NIH3T3 tox: kills mouse NIH/3T3 fibroblasts; NIH/3T3 viability, CellTiter-Glo ATP luminescence, 90 h; cytotoxicity (signal decrease), % at 8.35 µM; hit rate 14% among 5,600; shares compounds with T cruzi growth-1; AID 651742;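 active means mean signal decrease across replicates above about 35% based on untreated-well scatter, with enough replicates individually passing, limit read from the data; inconclusive means no rule stated though some were filed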
NIH3T3 tox 2: kills mouse NIH/3T3 fibroblasts. shares compounds with T cruzi growth-1. NIH/3T3 viability, CellTiter-Glo ATP luminescence, 90 h. inhibition, % at 24.9 µM. hit rate 56% among 5,600. AID 651744;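 active means mean loss of cell viability signal at or above a set limit, and enough replicates individually reaching it; inconclusive means meets only the mean limit or only the replicate share; inactive means meets neither condition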
Each line names hits and unclear results; the compound was inactive in the other large screens (follow-up assays come after a bar, where shown). The list is not random: actives were taken first. Their share in the collection is about 6.7%.

Cc1ccc(S(=O)(=O)Nc2ccc3c(c2)C(=O)N([C@H](C)CO)C[C@H](C)[C@@H](CN(C)S(=O)(=O)c2ccc(C)cc2)OCCCC[C@@H](C)O3)cc1	none (no result: C diff HTS)
COCC#Cc1ccc2c(c1)O[C@@H](CN(C)S(=O)(=O)c1ccc(C)cc1)[C@@H](C)CN([C@@H](C)CO)S2(=O)=O	none
COc1ccc2c3c([nH]c2c1)[C@@H](CO)N(C(C)=O)CC31CN(C(=O)c2ccc3c(c2)OCO3)C1	none (no result: T cruzi growth-1)
C[C@H]1CN([C@@H](C)CO)S(=O)(=O)c2ccc(C#CC3CCCC3)cc2O[C@H]1CN(C)C	none
C[C@H]1CN([C@@H](C)CO)C(=O)c2cccc(NC(=O)C3CCCCC3)c2O[C@H]1CN(C)Cc1ccc(C(=O)Nc2ccccc2N)cc1	none
C[C@@H]1CN([C@@H](C)CO)C(=O)c2cc(NC(=O)Nc3cccc4ccccc34)ccc2O[C@@H](C)CCCCO[C@@H]1CN(C)Cc1ccccc1	T cruzi growth-1 116 | T cruzi growth-2 110 | T cruzi growth-3 101 | NIH3T3 tox inactive | NIH3T3 tox 2 inconclusive
COc1cccc(-c2ccc3c(c2)[C@H]2[C@H](CCN2C(=O)C2CC2)[C@H](CO)N3)c1	none (no result: T cruzi growth-1)
CCC(=O)N(C)C[C@@H]1Oc2cc(C#CCC3CCCC3)ccc2S(=O)(=O)N([C@@H](C)CO)C[C@H]1C	T cruzi growth-1 129 | T cruzi growth-2 109 | T cruzi growth-3 inactive | NIH3T3 tox inactive | NIH3T3 tox 2 104
CN(C)CC(=O)N1CC[C@@H]2[C@H](CO)Nc3ccc(-c4ccc(C(=O)N(C)C)cc4)cc3[C@@H]21	none
COc1ccc(NC(=O)Nc2ccc3c(c2)C(=O)N([C@H](C)CO)C[C@H](C)[C@@H](CN(C)C(=O)Nc2cccc4ccccc24)O3)cc1	none
C[C@@H]1CCCCO[C@@H](CN(C)S(=O)(=O)c2ccc(F)cc2)[C@@H](C)CN([C@@H](C)CO)C(=O)c2cc(NS(=O)(=O)c3ccc(F)cc3)ccc2O1	none
C[C@H]1CN([C@@H](C)CO)S(=O)(=O)c2ccc(C#CC3CC3)cc2O[C@H]1CN(C)Cc1ccncc1	none
COc1ccc(S(=O)(=O)Nc2ccc3c(c2)C(=O)N([C@@H](C)CO)C[C@H](C)[C@@H](CN(C)C(=O)Cc2ccccc2)OCCCC[C@@H](C)O3)cc1	none
CO[C@H]1CC[C@H]2CCN(C)C(=O)[C@H](C)[C@H](OC)CN(C)C(=O)c3cc(C#N)ccc3OC[C@H]1O2	none (no result: C diff HTS)
C[C@@H](NC(=O)[C@@H]1[C@@H](CO)[C@@H]2Cn3c(cccc3=O)[C@H]1N2C(=O)C1CCC1)c1ccccc1	none (no result: Pf Dd2 inh)
CC(C)(C)[S@@](=O)N1Cc2cc(C(=O)N[C@@H]3CCN(Cc4ccccc4)C3)nc(-c3cccc(-c4ccncc4)c3)c2[C@H]1CCO	none (no result: T cruzi growth-1)
COc1cccc(-c2ccc([C@H]3[C@H](CO)N4CCCCN(C(=O)c5ccc6c(c5)OCO6)C[C@@H]34)cc2)c1	T cruzi growth-1 109 | T cruzi growth-2 101 | T cruzi growth-3 inactive | NIH3T3 tox 40 | NIH3T3 tox 2 72
Cc1ccccc1S(=O)(=O)N(C)C[C@H]1OCc2ccccc2-c2ccccc2C(=O)N([C@H](C)CO)C[C@@H]1C	T cruzi growth-1 inconclusive | T cruzi growth-2 95.0 | T cruzi growth-3 inactive | NIH3T3 tox inactive | NIH3T3 tox 2 inactive
C[C@@H]1CCCCO[C@@H](CN(C)S(C)(=O)=O)[C@H](C)CN([C@H](C)CO)C(=O)c2cc(NC(=O)c3ccccc3)ccc2O1	none
O=C(Nc1cccc(F)c1)N1CCCCN2[C@H](CO)[C@@H](c3ccc(C#CC4CC4)cc3)[C@H]2C1	T cruzi growth-1 112.2 | T cruzi growth-2 106.9 | T cruzi growth-3 inactive | NIH3T3 tox inactive | NIH3T3 tox 2 104.0
OC[C@@H]1[C@@H](c2ccc(C#CC3CC3)cc2)[C@@H]2CN(CCC(F)(F)F)CCCCN12	none
COc1ccccc1C#Cc1ccc2c(c1)O[C@H](CN(C)C)[C@@H](C)CN([C@@H](C)CO)S2(=O)=O	none (no result: T cruzi growth-1)
CC(C)NC(=O)Nc1cccc2c1O[C@@H](CN(C)Cc1ccc(Oc3ccccc3)cc1)[C@H](C)CN([C@H](C)CO)C2=O	none
C[C@H](CO)N1C[C@H](C)[C@@H](CN(C)Cc2ccc3c(c2)OCO3)Oc2c(NC(=O)Nc3ccc(C(F)(F)F)cc3)cccc2C1=O	T cruzi growth-1 104 (no result: C diff HTS) | T cruzi growth-2 97 | T cruzi growth-3 105 | NIH3T3 tox inactive | NIH3T3 tox 2 97
COCC#Cc1cnc2c(c1)C(=O)N([C@@H](C)CO)C[C@@H](C)[C@H](CN(C)C(=O)Nc1cccc(F)c1)O2	none
N#C[C@H]1[C@H](c2ccc(C#Cc3cccc(F)c3)cc2)[C@@H](CO)N1C(=O)C1CCCC1	T cruzi growth-1 99 | T cruzi growth-2 inactive | T cruzi growth-3 102 | NIH3T3 tox inactive | NIH3T3 tox 2 96
COc1ccc2c3c([nH]c2c1)[C@@H](CO)N(Cc1cccnc1)CC31CCN(C(=O)CN(C)C)CC1	none (no result: T cruzi growth-1)
C[C@H](CO)N1C[C@H](C)[C@H](CN(C)Cc2ccc(C(=O)Nc3ccccc3N)cc2)Oc2c(NC(=O)Nc3ccc(C(F)(F)F)cc3)cccc2C1=O	none
C[C@@H]1CN([C@H](C)CO)C(=O)c2cc(NC(=O)CCCN(C)C)ccc2O[C@@H]1CN(C)S(=O)(=O)c1ccccc1	none
CCNC(=O)C[C@@H]1CC[C@H]2[C@@H](COc3ccc(NC(=O)C4CCCCC4)cc3C(=O)N2C)O1	none
Cc1ccc(-c2ccc([C@H]3[C@@H](CO)N4CCCCN(C(=O)c5ccc(F)cc5)C[C@@H]34)cc2)cc1	T cruzi growth-1 113.3 | T cruzi growth-2 108.5 | T cruzi growth-3 inactive | NIH3T3 tox inactive | NIH3T3 tox 2 104.8
COc1ccc2c3c(n(C)c2c1)[C@H](CO)NCC31CN(CC2CC2)C1	none (no result: T cruzi growth-1)
Cc1ccc(S(=O)(=O)N(C)C[C@H]2Oc3cc(C#CC4CCCC4)ccc3S(=O)(=O)N([C@@H](C)CO)C[C@@H]2C)cc1	T cruzi growth-1 121.2 | T cruzi growth-2 97.2 | T cruzi growth-3 108.8 | NIH3T3 tox inactive | NIH3T3 tox 2 43.5

Bioassay records as filed in PubChem.
